Consider 90 compounds from publication PMC4336329 (PLoS ONE, 2015).

Screen size: about 310,000 compounds; about 14,000 (4.5%) showed an effect of 50% or more. The effect is printed as a negative number. The sample as a whole holds a higher share of strong results than the screen did.
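Note: peak tail current of the secondary pulse compared with the same well before compound.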

For this test, the target named is human ether-à-go-go-related gene (hERG) potassium channel (human, UniProt Q12809). The test is described as follows: primary screen, population patch clamp on CHO cells stably expressing hERG; higher = less effect of the substance.
human ether-à-go-go-related gene (hERG) potassium channel, sequence (Q12809 whole entry, looked up): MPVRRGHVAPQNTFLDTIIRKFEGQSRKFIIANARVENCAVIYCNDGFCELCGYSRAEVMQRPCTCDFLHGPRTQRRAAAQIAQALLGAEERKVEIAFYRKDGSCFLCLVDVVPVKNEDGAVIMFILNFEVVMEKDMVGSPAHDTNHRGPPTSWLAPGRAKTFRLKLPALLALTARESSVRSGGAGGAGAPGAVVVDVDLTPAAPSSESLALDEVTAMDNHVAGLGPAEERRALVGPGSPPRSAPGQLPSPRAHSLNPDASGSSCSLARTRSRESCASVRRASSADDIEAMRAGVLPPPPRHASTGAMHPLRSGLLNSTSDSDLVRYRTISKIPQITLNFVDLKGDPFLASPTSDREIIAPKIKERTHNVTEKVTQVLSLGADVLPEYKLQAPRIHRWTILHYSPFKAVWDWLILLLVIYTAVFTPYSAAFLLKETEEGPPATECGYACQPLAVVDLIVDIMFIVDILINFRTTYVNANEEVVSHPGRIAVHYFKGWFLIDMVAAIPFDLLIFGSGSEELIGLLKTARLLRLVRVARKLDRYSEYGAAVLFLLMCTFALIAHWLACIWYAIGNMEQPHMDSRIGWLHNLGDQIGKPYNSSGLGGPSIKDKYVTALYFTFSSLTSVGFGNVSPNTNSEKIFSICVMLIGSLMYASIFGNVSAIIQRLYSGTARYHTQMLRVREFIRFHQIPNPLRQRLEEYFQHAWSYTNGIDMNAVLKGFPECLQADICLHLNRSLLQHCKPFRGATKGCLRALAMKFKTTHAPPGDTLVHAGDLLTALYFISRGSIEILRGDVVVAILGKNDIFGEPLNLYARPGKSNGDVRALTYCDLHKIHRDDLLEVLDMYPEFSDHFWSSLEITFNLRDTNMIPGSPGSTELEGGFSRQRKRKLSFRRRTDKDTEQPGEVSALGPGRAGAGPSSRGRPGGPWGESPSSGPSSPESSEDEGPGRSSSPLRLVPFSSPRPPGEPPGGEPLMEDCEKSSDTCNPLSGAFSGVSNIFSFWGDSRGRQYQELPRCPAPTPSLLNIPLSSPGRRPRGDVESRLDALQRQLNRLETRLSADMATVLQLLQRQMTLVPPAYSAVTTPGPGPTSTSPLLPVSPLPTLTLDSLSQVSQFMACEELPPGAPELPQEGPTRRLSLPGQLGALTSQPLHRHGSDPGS
As for `CCOC(=O)N1CCN(CCC(=O)c2ccc(Cl)cc2)CC1.Cl`, the “hERG current change (%, negative = inhibition) at 10uM” value is listed as -40.9%. Under `CN1CCN(CC(O)COc2ccc(Cl)cc2)CC1.Cl` (stereo not drawn) stands -12.5%. Under `CCCn1c(SCN2C(=O)c3ccccc3C2=O)nc2cc(Cl)ccc2c1=O` stands 16.5%.

In the case of `O=C(Nc1cccc(F)c1)c1cc(S(=O)(=O)NCCC2=CCCCC2)ccc1F`, the “hERG current change (%, negative = inhibition) at 10uM” value amounted to 17.4%. The figure for `COc1ccc2[nH]c3c(=O)n(CCN4CCOCC4)cnc3c2c1` is -2.38%; for `CCN(CC(=O)Nc1ccc(OC)cc1)CC(=O)Nc1cccc(C#N)c1` it is 0.389%; for `Cc1ccc(-c2csc(NC(=O)c3ccc4c(=O)n5c(nc4c3)CCCCC5)n2)cc1` it is -6.65%. On to `Cc1ccc(N=C(N(C)C)P(=O)(N(C)C)N(C)C)cc1`, for which the “hERG current change (%, negative = inhibition) at 10uM” value is given as 17.4%. Under `CN(C)S(=O)(=O)c1ccc(C(=O)Nc2ccc3c(c2)CCC3)cc1` stands -52%; under `CC1CCC(C(C)C)C(OC(=O)CSc2nc(N)cc(=O)[nH]2)C1` (stereo not drawn), 12.7%; under `CC(Oc1ccc(Br)cc1)C(=O)Nc1ccc(S(=O)(=O)N(C)C2CCN(C)CC2)cc1` (stereo not drawn), -26.7%. With `CCOc1ccc(Nc2nc(N)nc(CCl)n2)cc1`, the “hERG current change (%, negative = inhibition) at 10uM” value worked out at -8.2%. On to `CCOC(=O)C1=NNC2C(=O)N(CC)C(=O)C12` (stereo not drawn), for which the “hERG current change (%, negative = inhibition) at 10uM” value is reported as 9.23%.

In the case of `CCCC(CCC(=O)Nc1cccc([N+](=O)[O-])c1)C(=O)O` (stereo not drawn), the “hERG current change (%, negative = inhibition) at 10uM” value is listed as -0.0899%.

With `Cc1ccc(-c2nn(-c3ccc(F)cc3)cc2C(=O)NC2CCC(O)CC2)cc1` (stereo not drawn), the “hERG current change (%, negative = inhibition) at 10uM” value is listed as 14.4%. The figure for `COc1ccc(C(=O)/C=C/Nc2ccccn2)cc1` is 2.01%. For `Cc1ccn2c(=O)nc(SCc3cccc(C(F)(F)F)c3)nc2c1`, the “hERG current change (%, negative = inhibition) at 10uM” value is on record as -51.5%.

For the compound `O=C(Nc1ccc2c(c1)OCO2)C1CCN(C(=O)c2ccc(Br)cc2)CC1`, the “hERG current change (%, negative = inhibition) at 10uM” value was -70.5%. `COc1ccc(-c2n[nH]c3c2CN(C(=O)c2ccccc2)CC3)cc1`: the “hERG current change (%, negative = inhibition) at 10uM” value was -6.13%. Regarding `CCCS(=O)(=O)c1nc(S(=O)(=O)c2ccc(C)cc2)c(N2CCc3ccccc3C2)s1`, the “hERG current change (%, negative = inhibition) at 10uM” value was 5.34%.

On to `CN(C)S(=O)(=O)N1CCC(Oc2ccc(C(=O)N3CCCCCCC3)cc2)CC1`, for which the “hERG current change (%, negative = inhibition) at 10uM” value was 10.9%. Consider `O=C(c1cccc(Cl)c1)N1CCC(=O)N(C(COCc2ccccc2)Cc2ccccc2)CC1` (stereo not drawn), for which the “hERG current change (%, negative = inhibition) at 10uM” value is on record as -51.9%.

Turning to `COC(=O)C1=C(c2ccc(-c3ccccc3)c(F)c2)C[C@@H]2CC[C@H]1N2C(=O)NC(C)C`, the “hERG current change (%, negative = inhibition) at 10uM” value is listed as -16.8%. Under `Cc1c(Br)c(C(F)(F)F)nn1CC(=O)NCc1ccccc1` stands 31.8%; under `NC(=O)c1cc2cc(Br)ccc2oc1=NCc1ccccc1`, 10.4%; under `CCCOc1ccc(N2C(=O)CC(NCCc3ccc(S(N)(=O)=O)cc3)C2=O)cc1` (stereo not drawn), -5.4%. Take `O=C(NC1CCCCC1)C(c1ccc2ncccc2c1)N(Cc1cccs1)C(=O)c1cccs1` (stereo not drawn): the “hERG current change (%, negative = inhibition) at 10uM” value is reported as -51.3%. Turning to `OCC(O)/C=N/Nc1nc2ccccc2s1` (stereo not drawn), the “hERG current change (%, negative = inhibition) at 10uM” value is reported as 14%. The figure for `CN(CC(=O)Nc1ccc(OC(F)(F)F)cc1)C(=O)C1CCC1` is -1.21%; for `O=C(CN1CCN(Cc2ccc3c(c2)OCO3)CC1)Nc1cc(S(=O)(=O)N2CCCC2)ccc1Cl` it is -18.8%. On to `O=C(CSc1ccccc1F)OCC(=O)N1CCN(C(=O)c2ccco2)CC1`, for which the “hERG current change (%, negative = inhibition) at 10uM” value is -27.2%.

For `COc1ccc(/C=N/NC(=O)c2ccn[nH]2)cc1COc1ccc(Cl)cc1`, the “hERG current change (%, negative = inhibition) at 10uM” value is 2.09%. The figure for `CC(C)(C)C(=O)NC(=S)NNC(=O)c1sc2ccccc2c1Cl` is 5.79%; for `O=C1CN(C(=O)COc2ccc([N+](=O)[O-])cc2Cl)c2ccccc2N1` it is -61.2%.

With `CCOC(=O)c1nc(Nc2cc(Cl)ccc2OC)c2ccccc2n1`, the “hERG current change (%, negative = inhibition) at 10uM” value is 6.83%. The figure for `CCN(Cc1cccc(OC)c1)CC1CCCN(CCc2cccc(OC)c2)C1` (stereo not drawn) is -47.3%; for `Cc1ccc(C)c(OCC(O)CN2CCN(CCN3C(=O)c4cccc5cccc(c45)C3=O)CC2)c1.Cl` (stereo not drawn) it is -67.3%. Under `CCc1nnc(NC(=O)CSc2ccc(-c3ccccc3OC)nn2)s1` stands -7.08%. Under `CSc1oc(-c2ccc(F)cc2)nc1S(=O)(=O)c1ccc(F)cc1` stands 3.51%; under `CC(Oc1ccccc1)c1nnc(N)s1` (stereo not drawn), -1.12%; under `Cc1nc(SCn2nnc3ccccc3c2=O)nc(C)c1C`, -12.3%.

For the compound `O=C(OC1Cn2c(=O)ccc(=O)n2C1)c1ccc([N+](=O)[O-])cc1`, the “hERG current change (%, negative = inhibition) at 10uM” value is given as -12.8%.

Regarding `CCCOC(=O)c1ccc(NC(=O)/C=C/c2cccs2)cc1`, the “hERG current change (%, negative = inhibition) at 10uM” value is on record as 0.453%.

Consider `Cn1nc(-c2ccccc2)c2nc3ccccc3nc21`, for which the “hERG current change (%, negative = inhibition) at 10uM” value is on record as -5.31%. The figure for `O=C(CSc1nnc(-c2ccco2)o1)NC1CC2CCC1C2` (stereo not drawn) is -2.05%; for `O=C(CSCc1ccccc1)N1CCN(Cc2ccc3c(c2)OCO3)CC1` it is -22%; for `C=CCNc1nc2c(c(=O)[nH]c(=O)n2C)n1CCCCC` it is -12.1%. The figure for `O=C(Nc1nc2ccccc2[nH]1)C1CCN(S(=O)(=O)c2cccs2)CC1` is -0.923%; for `O=C(Nc1ccc(S(=O)(=O)NCc2cccnc2)cc1)c1ccco1` it is 10.2%. For the compound `Nc1cc(-c2ccccc2)nn1Cc1ccc(Cl)cc1`, the “hERG current change (%, negative = inhibition) at 10uM” value amounted to -19%. The figure for `O=C(CSc1ccc(Cl)cc1)N1CCCC1` is 16.6%; for `COc1cccc(CN2CCN(CCCc3ccccc3)C(CCO)C2)c1O` (stereo not drawn) it is -72.4%; for `COCCn1c(=N)c(C(=O)NCCc2ccccc2)cc2c(=O)n3cccc(C)c3nc21` it is -82.9%. Under `COc1cccc(OCC(O)CN2CCN(CCO)CC2)c1.Cl` (stereo not drawn) stands 15.7%. Under `CN1CCSc2ccc(C(=O)NCc3cccc(Br)c3)cc21` stands 0.343%; under `O=C(c1ccc(-c2nc3ccccc3s2)o1)N1CCN(c2ccccc2O)CC1`, 11.6%; under `CCS(=O)(=O)N1CCN(Cc2ccccc2OC)CC1.O=C(O)C(=O)O`, 11.7%.

Regarding `Cc1ccc(C)c(N2CCN(CCCc3ccccc3)CC2)c1`, the “hERG current change (%, negative = inhibition) at 10uM” value is recorded as -59.9%.

With `O=C(CCN1CCN(S(=O)(=O)c2ccc(Cl)cc2)CC1)Nc1ccccc1F`, the “hERG current change (%, negative = inhibition) at 10uM” value is given as -6.18%. The figure for `COc1cc([N+](=O)[O-])c(C(=O)N2CCOCC2)c([N+](=O)[O-])c1` is 7.66%; for `COc1ccc(CCN2C(=O)c3ccccc3NC2c2cc(Cl)c(O)c(OC)c2)cc1` (stereo not drawn) it is -4.85%; for `Cc1ccccc1C(=O)NC1CCN(CC(=O)NCc2ccc(F)cc2)CC1` it is -44.2%. Under `CCN(CC)S(=O)(=O)c1ccc(C(=O)OCCNC(=O)c2cccnc2)cc1` stands -2.68%; under `CCc1cc(=O)oc2cc(C)cc(OCC(=O)NCc3ccncc3)c12`, -54.8%; under `O=C(O)c1ccc(N2C(=O)c3cccc(Oc4ccc(Cl)cc4)c3C2=O)cc1`, -80.7%. For the compound `O=C1COc2ccc(S(=O)(=O)CCC(=O)NC3CCCCC3)cc2N1`, the “hERG current change (%, negative = inhibition) at 10uM” value is recorded as 11.8%. Take `CCN(CC)S(=O)(=O)c1ccc(N2CCOCC2)c(NC(=O)CC2OC(=O)c3ccccc32)c1` (stereo not drawn): the “hERG current change (%, negative = inhibition) at 10uM” value is on record as -26%. The figure for `O=C(Cn1c(=O)n(CC2CCCO2)c(=O)c2ccccc21)N1CCN(c2ccccc2)CC1` (stereo not drawn) is -21.8%; for `CCCNC(=O)OCc1cccnc1Sc1ccc(C)cc1` it is -30%; for `CC[n+]1ccccc1/C=C1\Sc2ccc(C)cc2N1C.[I-]` it is -62.5%. For the compound `CCN(CC)CC#CC(O)(c1ccccc1)c1ccccc1`, the “hERG current change (%, negative = inhibition) at 10uM” value amounted to -42.5%. The figure for `CS(=O)(=O)c1ccc2nc(NC(=O)C3CC(=O)N(c4ccccc4)C3)sc2c1` (stereo not drawn) is -4.25%; for `CSc1cccc(NC(=O)CCCOc2ccc(Cl)cc2C)c1` it is -2.48%; for `Cc1cccc(N2CCN(CC(O)COc3ccc(Cl)cc3)CC2)c1` (stereo not drawn) it is -41.3%. Regarding `Cc1ccc2c(c1)N(C(=O)CCC(=O)NCCCN1CCOCC1)CC(C)O2` (stereo not drawn), the “hERG current change (%, negative = inhibition) at 10uM” value came to -13.5%. The figure for `Cc1nc2c3cc(F)ccc3n(CCN3CCCCC3)c2s1.Cl` is -69.9%; for `CCOC(=O)C(C)Oc1c(Br)cc(C2NC(=O)NC(C)=C2C(C)=O)cc1OCC` (stereo not drawn) it is 3.1%; for `CC1CCN(CCc2nc3cc(NC(=O)COc4ccc(Cl)cc4)ccc3n2C)CC1` it is -74.7%. Under `COCCNS(=O)(=O)c1ccc(Cl)c(C(=O)NC2CCN(Cc3ccccc3)CC2)c1` stands -1.21%; under `COc1cc(Cl)cc(CN2CCC(CCC(=O)NC3CC3)CC2)c1OC`, -20.8%; under `Cc1ccc2nc3c(cc(C#N)c(=O)n3-c3nccs3)c(=O)n2c1`, 2.51%. `CCC(=O)c1cc(F)c(N2CCN(C(=O)Cc3ccccc3)CC2)cc1C`: the “hERG current change (%, negative = inhibition) at 10uM” value is listed as -58.9%.

For the compound `c1ccc(N2CCN(c3nc(-c4ccccn4)nc4ccccc34)CC2)cc1`, the “hERG current change (%, negative = inhibition) at 10uM” value is -73.9%. Under `NS(=O)(=O)c1ccc(CCNC(=O)C2CCCN(S(=O)(=O)c3cccnc3)C2)cc1` (stereo not drawn) stands -4.22%. For `COc1ccc(CNCc2ccc(C(F)(F)F)cc2)cc1OC.O=C(O)C(=O)O`, the “hERG current change (%, negative = inhibition) at 10uM” value was 6.54%. Under `NC1=NC[C@H](Cc2ccccc2)N1CCCCC1CCCCC1` stands -25.9%; under `COc1ccc(-n2c(C)c3c(OC)cccc(=O)c3c2C)cc1`, -60.2%; under `Cc1ccc(NC(=S)N(CCN(C)C)Cc2cc3cc(C)cc(C)c3[nH]c2=O)cc1`, -7.41%. Under `c1ccc(CN2CCN(c3nc(-c4ccccn4)nc4ccccc34)CC2)cc1` stands 5.45%; under `O=c1cc(NC2CCCCCC2)[nH]c(=O)[nH]1`, 4.69%.
